Screening data deposited in PubChem by several laboratories.
BoNT F protease = BoNT/F light chain protease inhibitors, primary screen, biochemical, flow cytometry, MLPCN library | Multiplex microsphere protease cleavage assay | inhibition, % at 10 µM | Botulinum neurotoxin type F light chain protease (Clostridium botulinum) | 360,000 compounds, 0.22% hits; in the data active = inhibition above about 35%, passing the limit was not always enough; inconclusive = no clear call, values can overlap the other calls
BJeLR lethal = MLPCN primary cell-based screen for lethality selective to Ras in HRASV12 cells. BJeLR (HRASV12) viability, CellTiter-Glo ATP luminescence, 48 h. inhibition, % (no concentration beside the values). 300,000 compounds, 0.17% hits. AID 1554, 2009; in the data active = inhibition above about 50%; inconclusive = no clear call, values can overlap the other calls
Vc quorum ag = inducers of Vibrio cholerae quorum light production without autoinducers, primary screen, BH1578 luxS cqsA deficient, single point | V. cholerae BH1578 lux reporter, luminescence, 6 h | activation, % at 18.7 µM | 350,000 compounds, 0.16% hits; in the data active = activation mostly above about 9.7%, no sharp cut-off; inconclusive = no clear call, values can overlap the other calls; inactive = mostly below about 3.7%
BoNT-A LC inh2 = BoNT/A light chain protease inhibitors, primary screen, biochemical, flow cytometry, MLPCN library; 360,000 compounds, 0.17% hits; AID 588499, 2011; inhibition, % at 10 µM; multiplex microsphere protease substrate cleavage
Anthrax LF prot = Bacillus anthracis LF protease inhibitors, primary screen, biochemical, multiplex microsphere, MLPCN library; Lethal factor (Bacillus anthracis), P15917; multiplex microsphere protease cleavage assay; inhibition, % at 10 µM; 360,000 compounds, 0.12% hits
Target sequence (P15917 whole entry, looked up): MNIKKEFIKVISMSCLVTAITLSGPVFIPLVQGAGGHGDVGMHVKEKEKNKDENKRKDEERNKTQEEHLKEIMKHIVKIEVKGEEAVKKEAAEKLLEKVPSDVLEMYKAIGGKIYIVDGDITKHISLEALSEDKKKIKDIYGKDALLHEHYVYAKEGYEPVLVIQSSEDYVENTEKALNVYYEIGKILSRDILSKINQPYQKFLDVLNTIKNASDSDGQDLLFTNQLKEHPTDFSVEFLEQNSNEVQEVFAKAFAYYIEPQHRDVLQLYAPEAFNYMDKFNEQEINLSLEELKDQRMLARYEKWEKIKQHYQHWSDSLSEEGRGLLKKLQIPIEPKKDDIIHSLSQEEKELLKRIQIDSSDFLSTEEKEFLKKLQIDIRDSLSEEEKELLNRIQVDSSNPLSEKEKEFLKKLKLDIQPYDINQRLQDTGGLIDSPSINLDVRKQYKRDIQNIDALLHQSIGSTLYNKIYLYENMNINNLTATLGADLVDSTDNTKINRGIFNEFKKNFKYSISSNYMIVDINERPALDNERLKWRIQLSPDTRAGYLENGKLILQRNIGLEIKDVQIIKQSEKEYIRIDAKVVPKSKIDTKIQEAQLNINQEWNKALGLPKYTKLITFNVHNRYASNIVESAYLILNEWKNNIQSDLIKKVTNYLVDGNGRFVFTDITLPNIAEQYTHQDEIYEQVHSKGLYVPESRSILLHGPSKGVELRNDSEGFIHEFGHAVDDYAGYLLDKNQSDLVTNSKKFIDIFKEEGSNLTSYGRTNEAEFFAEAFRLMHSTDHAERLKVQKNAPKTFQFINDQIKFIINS
Bead autofluor = compound fluorescence in toxin protease inhibitor counterscreen; fluorescence intensity (test concentration not listed); compound autofluorescence counterscreen, microsphere flow cytometry; hits give high values; 360,000 compounds, 3.1% hits; in the data active = fluorescence intensity above about 16000; inconclusive = no clear call, values can overlap the other calls
A number is an active result; i = inactive; ? = inconclusive; nt = no result given. Most compounds without a hit are left out; they make up all but 3.7% or so of the library. Cut-off read from the data, not from the text of the source, unless noted: active = inhibition above about 30%; inconclusive = no clear call, values can overlap the other calls; inactive = below that.

SMILES	BoNT F protease	BJeLR lethal	Vc quorum ag	BoNT-A LC inh2	Anthrax LF prot	Bead autofluor
CC(C)C[C@H]1COc2cccc(N3CCSCC3)c2S(=O)(=O)N1	i	nt	nt	i	i	i
Cc1cc(C)nc(N/C(=N\S(=O)(=O)Cc2ccccc2)Nc2ccc(F)c(Cl)c2)n1	i	i	i	i	i	i
CSc1ncnc2[nH]ccc12	i	nt	i	i	i	i
COC(=O)[C@]12CCCCC=C1N(Cc1ccccc1)C(=O)[C@H](CC(=O)NCC1CCCCC1)C2	i	nt	nt	i	i	i
Cc1cc(C(=O)Nc2nc3c(s2)CCCC3)no1	i	i	i	i	i	23398
CCn1cc(C(=O)NCCCN2CCCC2)c(=O)c2cc(S(=O)(=O)N3CCc4ccccc4C3)ccc21	i	i	i	i	i	i
CC1(C(=O)Nc2ccc(Cl)c(Cl)c2)CCN1C(=O)CCC1CCCC1 (configuration not stated)	i	nt	i	i	i	i
COCCn1c(=S)[nH]c2cc(C(=O)NC3CCCC(C)C3C)ccc2c1=O (configuration not stated)	i	nt	i	i	i	i
CC1(C(=O)NS(=O)(=O)c2cccc(C#N)c2)CCN1C(=O)Cc1ccccc1Cl (configuration not stated)	i	nt	i	i	i	i
CCNS(=O)(=O)c1ccc(CCC(=O)N2CCN(Cc3ccccc3)CC2)cc1	?	i	i	i	i	i
Cc1cc(C=C2C(=O)c3ccccc3C2=O)c(C)n1-c1ccc(Cl)cc1	i	i	i	i	i	20919
CCOC(=O)Cn1c(=O)oc2cc(S(=O)(=O)NCCc3ccc(OCC)c(OCC)c3)ccc21	i	i	i	?	i	22861
O=C(Cc1ccc(Cl)cc1)Nc1ccccc1C(=O)N1CCCC1	i	i	i	i	i	i
COC(=O)c1ccccc1NC(=O)CC(=O)Nc1ccccc1C(=O)OC	i	i	i	i	i	i
O=C(O)CC1S/C(=N/N=C/c2ccc(-c3ccccc3[N+](=O)[O-])o2)NC1=O (configuration not stated)	i	i	i	i	i	23815
COCc1nnc(NS(=O)(=O)c2c(C)cc(C)cc2C)s1	i	i	i	i	i	23383
CC(=O)c1ncnn1CC(=O)c1ccc(Cl)cc1Cl	i	i	i	i	i	22669
O=C(NC(=S)NCCN1CCOCC1)c1ccc(Cl)cc1	54	i	i	i	i	i
CC1=C2C3OC(=O)C(C)C3CCC2(C)C=C(Br)C1=O (configuration not stated)	i	nt	i	i	i	i
CC(C)CCOc1ccc(C(=O)NCCC(=O)N2CCOCC2)cc1	i	i	i	i	i	21240
CCC1(C)Cc2c(C#N)c(N)sc(=S)c2CO1 (configuration not stated)	i	i	i	75	41	i
CCOC(=O)C1=C(C)N(c2ccc(C)cc2)C(=O)/C1=C\c1cccs1	i	i	i	i	i	16417
Cc1ccccc1-c1nc(S(=O)(=O)c2ccc(Br)cc2)c(NCc2cccnc2)o1	i	i	i	i	i	20211
CC1CCc2cc(F)ccc2N1C(=O)CSc1nnc2c(n1)[nH]c1ccccc12 (configuration not stated)	i	i	i	i	i	i
COc1ccccc1/C=C/C(=O)c1c2c(c(C)[nH]c1=O)CCCC2	i	nt	i	?	i	21882
SMILES	BoNT F protease	BJeLR lethal	Vc quorum ag	BoNT-A LC inh2	Anthrax LF prot	Bead autofluor
CC1(C(=O)Nc2cnc3ccccc3c2)CCN1C(=O)C/C=C/c1ccccc1 (configuration not stated)	i	nt	i	i	i	i
CCOc1ccc(OCCC(=O)Nc2ccc3c(c2)OCO3)cc1	i	nt	i	i	i	i
CCOC(=O)C1CCN(Cc2nc3ccccc3c(=O)n2-c2ccc(F)cc2)CC1	nt	i	i	nt	nt	nt
O=C1c2ccccc2CCC12OC2c1ccc([N+](=O)[O-])cc1 (configuration not stated)	i	nt	i	i	i	i
O=C(Nc1ccc2ccccc2c1)c1nn(C23CC4CC(CC(C4)C2)C3)cc1Br	i	i	i	i	i	23799
COC(=O)c1ccc(NC(=O)CN(C)S(=O)(=O)c2ccc(OC)c(C)c2)cc1	i	i	i	i	i	24716
O=C(CCn1c(=O)c2sccc2n(CC(=O)OCc2ccccc2)c1=O)NCc1ccco1	i	i	i	i	i	i
CCCOc1ccc(C2C(=O)N(C3CCCCC3)CC(=O)N2CCC)cc1OC (configuration not stated)	i	i	i	i	i	20044
Cn1cc(C(=O)NC2CCCCC2)c(=O)c2cc(S(=O)(=O)N3CCCC3)ccc21	i	i	i	i	i	i
CCOC(=O)[C@]12CCCC=C1N(Cc1cccc3ccccc13)C(=O)[C@H](CC(=O)NCc1cccs1)C2	i	nt	nt	i	i	i
CCOC(=O)c1nn(-c2ccc(C)c(C)c2)cc1O	i	i	i	i	i	23047
COCc1n[nH]c(=S)n1-c1cccc2ccccc12	i	nt	i	i	i	23066
Cc1nnc(SCC(=O)N2CCCc3ccccc32)[nH]c1=O	i	i	i	i	i	16177
COc1ccc(CC(=O)NC(C)c2nnc(SCC(=O)c3ccc(Br)cc3)n2C)cc1 (configuration not stated)	i	i	i	i	i	i
COC(=O)C1=C(C(=O)c2ccccc2)C(c2cccs2)n2nnnc2N1 (configuration not stated)	i	i	i	i	i	i
Nc1nc(CN2CCOCC2)cs1	i	i	i	i	i	i
CN1CCN(C2CN(CCc3ccccc3)S(=O)(=O)C2)CC1 (configuration not stated)	i	nt	nt	i	i	i
O=C(/C=C/c1cccc(Cl)c1)c1ccc([N+](=O)[O-])o1	i	107	i	i	i	i
O=C(CCCOc1ccccc1)N1CCN(C(=O)c2ccco2)CC1	i	i	i	i	i	23020
N#CC(c1cccc(Cl)c1)c1ccc2c(C(F)(F)F)cc(C(F)(F)F)nc2n1 (configuration not stated)	i	76	i	i	i	i
O=C1NC[C@H](CCCCN2C[C@H](Cc3ccccc3)N(Cc3ccccc3)C(=O)C2=O)N(CCc2ccccc2)C1=O	i	nt	nt	i	i	i
C=CCn1c(SCC(=O)N(CC)CC)nc(O)cc1=O	i	i	i	?	i	23021
CCCN1CCC(C)(C(=O)Nc2cccc(OC(C)C)c2)C1 (configuration not stated)	i	nt	i	i	i	i
NC(=O)c1ccccc1NC(=O)Nc1cccc(Cl)c1	i	i	i	i	i	20064
O=C(Nc1ccccc1Cl)N1CCN(c2ccc3nnc(-c4ccc(F)cc4)n3n2)CC1	i	i	i	?	i	20523
CCCCCOC(=O)C1C(c2ccccc2)C(C(=O)O)C1c1ccccc1 (configuration not stated)	i	i	i	i	i	i
